According to PubChem BioAssay (Tox21):
Results filed as inconclusive are left out. Active and inactive are the calls of the source. Unless noted, calls come from the whole dose curve; as a rule, active = well fitted curve in the direction sought with a large enough effect in the repeat runs; inconclusive = weak or mixed curves; inactive = no such curve, though single readings can be large; an effect the other way counts as inactive or inconclusive.

Experiments:
[1] = qHTS assay for small molecule agonists of the p53 signaling pathway (AID 651631; calls by dose curve; note: nearly all actives have a fitted effect of over 15% in size)
Procedure, shortened: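 Beta-lactamase reporter activity under p53 response elements was quantified in HCT-116 cells by FRET fluorescence, following 16 h incubation with test compounds at 37 °C and 2 h substrate development at room temperature.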

[2] = qHTS assay for small molecules that induce genotoxicity in human embryonic kidney cells expressing luciferase-tagged ATAD5 (AID 651632); note: nearly all actives have a fitted effect of over 15% in size
Procedure, shortened: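 HEK293T cells carrying luciferase-tagged ATAD5 were given compound or DMSO vehicle and incubated 16 hr at 37C, 5% CO2. Luciferase activity was read after 30 min at room temperature with Amplite; a rise signals genotoxic stress.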

[3] = qHTS assay for small molecule agonists of the p53 signaling pathway - cell viability (AID 651633; calls by dose curve;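 note: p53RE-bla HCT reporter cells with a stable beta-lactamase p53 reporter; series mostly up to about 83 µM; nearly all actives have a fitted effect of over 30% in size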)
Procedure, shortened: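 p53RE-bla cells, seeded at 4,000 per well and rested 5 h at 37 C/5% CO2, received compounds in DMSO for 16 h at 37 C. CellTiter-Glo was then added, and luminescence was read after 30 min at room temperature to gauge cytotoxicity.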

[4] = qHTS assay for small molecules that induce genotoxicity in human embryonic kidney cells expressing luciferase-tagged ATAD5 - cell viability (AID 651634; calls by dose curve; note: nearly all actives have a fitted effect of over 25% in size)
Procedure, shortened: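 HEK293T cells carrying luciferase-tagged ATAD5, 2,000 cells/well, exposed to compound for 15.5 hr at 37C. Viability read as live-cell protease activity by CellTiter-Fluor fluorescence after 30 min at 37C.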

[5] = qHTS assay for small molecule disruptors of the mitochondrial membrane potential - cell viability (AID 720634; calls by dose curve;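 note: human HepG2 liver cancer cells; series mostly up to about 83 µM; nearly all actives have a fitted effect of over 20% in size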)
Procedure, shortened: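 HepG2 cells, 2,000 per well, attached overnight, then treated 1 hr at 37 C, 5% CO2. Viability read as ATP by CellTiter-Glo luminescence after 30 min at room temperature. Read in the same wells as the m-MPI membrane-potential dye assay.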

[6] = qHTS assay for small molecule disruptors of the mitochondrial membrane potential (AID 720635)
Procedure, shortened: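 HepG2 cells (2,000/well) attached overnight at 37C, then took compound for 1 hr at 37C, 5% CO2. Mito-MPS dye was added for 30 min; fluorescence was read at 490/535 nm (monomers) and 540/590 nm (aggregates).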

[7] = qHTS assay to test for compound auto fluorescence at 535 nm (green) in HepG2 cells (AID 720675)
[8] = qHTS assay to test for compound auto fluorescence at 460 nm (blue) in HEK293 cells (AID 720678)
Procedure, shortened: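 Intrinsic compound fluorescence is recorded in live HEK293 cultures after overnight incubation at 37C, 5% CO2, using excitation 405 nm and emission 460 nm. Values are referenced to triamterene.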

[9] = qHTS assay to test for compound auto fluorescence at 590 nm (red) in HEK293 cells (AID 720679)
Procedure, shortened: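 Red autofluorescence, HEK293 cells: 2,000 cells/well; attach 4-5 hr 37C; add 23 nL cpd or DMSO; incubate o/n 37C 5% CO2; read Ex540/Em590; Rose Bengal sodium reference.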

[10] = qHTS assay to test for compound auto fluorescence at 535 nm (green) in HEK293 cells (AID 720680)
[11] = qHTS assay to test for compound auto fluorescence at 460 nm (blue) in HEK293 cell free culture (AID 720681)
Procedure, shortened: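 Test compounds were pinned into cell-free culture medium (DMEM with 10% FBS) and fluorescence was read directly at Ex/Em 405/460 nm. Signals were expressed as fluorescence equivalents of triamterene, with DMSO vehicle as control.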

[12] = qHTS assay to test for compound auto fluorescence at 535 nm (green) in HEK293 cell free culture (AID 720682)
Procedure, shortened: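 Each library compound, or DMSO control, is added by pintool to medium alone, comprising DMEM and 10% FBS. Emission at 535 nm following 485 nm excitation is quantified against fluorescein.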

[13] = qHTS assay to test for compound auto fluorescence at 590 nm (red) in HEK293 cell free culture (AID 720683)
Procedure, shortened: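 Tox21 10K library compounds were pinned into cell-free DMEM with 10% FBS and fluorescence was read at excitation 540 nm. Activity is expressed as Rose Bengal sodium equivalency.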

[14] = qHTS assay to test for compound auto fluorescence at 590 nm (red) in HepG2 cell free culture (AID 720684)
Procedure, shortened: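 Red fluorescence (540 nm excitation, 590 nm emission) was measured after compound transfer into cell-free MEM supplemented with 10% FBS. Values are equivalencies against Rose Bengal sodium.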

[15] = qHTS assay to test for compound auto fluorescence at 460 nm (blue) in HepG2 cell free culture (AID 720685)
Procedure, shortened: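 Compound (23 nL) or DMSO pinned into cell-free MEM with 10% FBS; blue fluorescence read at 405/460 nm excitation/emission, expressed as auto-fluorescence equivalency to triamterene.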

[16] = qHTS assay to test for compound auto fluorescence at 535 nm (green) in HepG2 cell free culture (AID 720686)
[17] = qHTS assay to test for compound auto fluorescence at 460 nm (blue) in HepG2 cells (AID 720687)
Procedure, shortened: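 Cells (2,000/well in MEM with 10% FBS) attached overnight at 37 C, then were exposed to compound or DMSO for 1 hr at 37 C, 5% CO2. Fluorescence read at Ex/Em 405/460 nm, expressed as triamterene-equivalent signal.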

[18] = biological target: Glucocorticoid receptor (Homo sapiens) (UniProt P04150); experiment: qHTS assay to identify small molecule agonists of the glucocorticoid receptor (GR) signaling pathway (AID 720691; active = well fitted activation curve with a large enough effect in the signal ratio in the repeat runs, not every such curve was filed as active; the % refers to the signal ratio)
Chain of Glucocorticoid receptor (Homo sapiens) (P04150 whole entry, looked up): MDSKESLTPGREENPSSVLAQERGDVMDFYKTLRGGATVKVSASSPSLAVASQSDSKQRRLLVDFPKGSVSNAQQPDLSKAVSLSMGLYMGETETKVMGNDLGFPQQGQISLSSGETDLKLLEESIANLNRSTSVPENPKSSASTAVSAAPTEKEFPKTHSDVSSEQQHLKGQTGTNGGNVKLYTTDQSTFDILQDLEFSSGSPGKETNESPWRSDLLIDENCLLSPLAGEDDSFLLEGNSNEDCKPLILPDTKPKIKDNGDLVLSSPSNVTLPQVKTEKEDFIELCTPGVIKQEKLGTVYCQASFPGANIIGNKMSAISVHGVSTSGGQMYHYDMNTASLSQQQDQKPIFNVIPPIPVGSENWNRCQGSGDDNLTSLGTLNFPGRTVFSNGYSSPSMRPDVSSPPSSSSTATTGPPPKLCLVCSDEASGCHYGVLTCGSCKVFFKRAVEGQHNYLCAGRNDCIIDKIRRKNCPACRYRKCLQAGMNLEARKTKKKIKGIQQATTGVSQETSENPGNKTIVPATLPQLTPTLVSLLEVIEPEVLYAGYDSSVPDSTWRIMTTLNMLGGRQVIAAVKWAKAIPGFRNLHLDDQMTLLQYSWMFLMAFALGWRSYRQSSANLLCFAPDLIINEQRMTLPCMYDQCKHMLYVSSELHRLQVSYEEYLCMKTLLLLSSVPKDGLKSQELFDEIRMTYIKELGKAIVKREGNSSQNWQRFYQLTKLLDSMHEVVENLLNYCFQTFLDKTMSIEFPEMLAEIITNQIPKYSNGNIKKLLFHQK
Procedure, shortened: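 GR-bla HeLa cells carrying a GRE-driven beta-lactamase reporter, exposed to compounds for 18 h at 37 C. Reporter activation read as fluorescence after 2 h with LiveBLAzer B/G FRET substrate at room temperature.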

[19] = biological target: Glucocorticoid receptor (Homo sapiens) (UniProt P04150); experiment: qHTS assay to identify small molecule antagonists of the glucocorticoid receptor (GR) signaling pathway (AID 720692; active = well fitted inhibition curve with a large enough effect in the signal ratio in the repeat runs, not every such curve was filed as active; the % refers to the signal ratio)
Procedure, shortened: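 GR-bla HeLa cells carrying a GRE-driven beta-lactamase reporter received compound after 4 h plating, then dexamethasone (5 nM final). After 18 h at 37C, the FRET substrate was loaded for 2 h at room temperature and fluorescence read.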

[20] = qHTS assay for identifying genotoxic compounds that show differential cytotoxicity against isogenic chicken DT40 cell lines with known DNA damage response pathways - Rad54/Ku70 mutant cell line (AID 743015); note: nearly all actives have a fitted effect of over 60% in size
[21] = qHTS assay to identify small molecule antagonists of the androgen receptor (AR) signaling pathway - cell viability counter screen (AID 743033; note: nearly all actives have a fitted effect of over 45% in size)
[22] = qHTS assay to identify small molecule antagonists of the androgen receptor (AR) signaling pathway using the MDA cell line - cell viability counter screen (AID 743041; note: nearly all actives have a fitted effect of over 45% in size)
Procedure, shortened: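 MDA-kb2 AR-luc human breast carcinoma cells (MMTV-luciferase, AR/GR responsive) were treated with compounds plus R1881 agonist for 16 h at 37 °C. Viability was read as CellTiter-Fluor fluorescence in the same wells as the reporter assay.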

[23] = qHTS assay to identify small molecule antagonists of the thyroid receptor (TR) signaling pathway - cell viability counter screen (AID 743064); note: nearly all actives have a fitted effect of over 50% in size
Procedure, shortened: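 CellTiter-Fluor readout, 30 min at 37 °C/5% CO2, following 23.5 h incubation of GH3.TRE-Luc cells with test compound and 1 nM T3 (final).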

[24] = qHTS assay to identify small molecule antagonists of the thyroid receptor (TR) signaling pathway (AID 743065); note: series mostly up to about 70 µM; nearly all actives have a fitted effect of over 55% in size
Procedure, shortened: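 GH3.TRE-Luc rat pituitary cells carrying two TR response elements driving luciferase were plated for 4 h, given compound plus 1 nM T3 (final), and incubated 23.5 h at 37 C. ONE-Glo luminescence measured reporter inhibition; CellTiter-Fluor fluorescence tracked cytotoxicity.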

[25] = system: thyroid hormone receptor (rat, GH3 cells); experiment: qHTS assay to identify small molecule agonists of the thyroid receptor (TR) signaling pathway (AID 743066; calls by dose curve)
[26] = biological target: Estrogen receptor (Homo sapiens) (UniProt P03372); experiment: qHTS assay to identify small molecule antagonists of the estrogen receptor alpha (ER-alpha) signaling pathway (AID 743069; active = well fitted curve in the direction sought with a large enough effect in the signal ratio in the repeat runs, not every such curve was filed as active; the % refers to the signal ratio)
Chain of Estrogen receptor (Homo sapiens) (P03372 whole entry, looked up): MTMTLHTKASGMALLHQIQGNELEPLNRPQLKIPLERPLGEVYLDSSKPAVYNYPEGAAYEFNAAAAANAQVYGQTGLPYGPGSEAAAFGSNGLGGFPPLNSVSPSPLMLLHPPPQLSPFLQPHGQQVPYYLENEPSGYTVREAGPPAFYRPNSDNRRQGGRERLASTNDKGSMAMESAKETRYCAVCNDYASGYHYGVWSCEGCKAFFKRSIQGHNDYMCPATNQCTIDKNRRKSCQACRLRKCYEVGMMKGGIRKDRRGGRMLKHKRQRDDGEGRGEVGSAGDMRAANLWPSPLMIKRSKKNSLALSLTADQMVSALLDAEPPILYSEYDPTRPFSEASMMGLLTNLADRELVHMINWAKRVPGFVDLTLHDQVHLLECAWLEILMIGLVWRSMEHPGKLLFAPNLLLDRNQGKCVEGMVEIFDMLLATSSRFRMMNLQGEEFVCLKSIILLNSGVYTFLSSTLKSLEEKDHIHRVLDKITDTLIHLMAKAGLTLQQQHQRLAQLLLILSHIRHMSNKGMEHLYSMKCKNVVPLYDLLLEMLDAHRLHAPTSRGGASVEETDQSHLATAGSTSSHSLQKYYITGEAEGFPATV
Procedure, shortened: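 HEK293 cells stably carrying an ER-alpha-UAS-bla beta-lactamase reporter were pre-cultured overnight in 2% charcoal-stripped FBS medium. Test compounds in DMSO were added together with 17beta-estradiol for 18 hr at 37C. Read-out was fluorescence after 2 hr with LiveBLAzer B/G FRET substrate at room temperature.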

[27] = biological target: Estrogen receptor (Homo sapiens) (UniProt P03372); experiment: qHTS assay to identify small molecule agonists of the estrogen receptor alpha (ER-alpha) signaling pathway (AID 743075; calls by dose curve)
[28] = qHTS assay to identify small molecule antagonists of the estrogen receptor alpha (ER-alpha) signaling pathway using the BG1 cell line - cell viability counter screen (AID 743081);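 note: compound given together with 17beta-estradiol as the ER stimulus; series mostly up to about 70 µM; nearly all actives have a fitted effect of over 45% in size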
[29] = biological target: Aromatase (Homo sapiens) (UniProt P11511); experiment: qHTS assay to identify aromatase inhibitors (AID 743083); note: series mostly up to about 70 µM; nearly all actives have a fitted effect of over 55% in size
Chain of Aromatase (Homo sapiens) (P11511 whole entry, looked up): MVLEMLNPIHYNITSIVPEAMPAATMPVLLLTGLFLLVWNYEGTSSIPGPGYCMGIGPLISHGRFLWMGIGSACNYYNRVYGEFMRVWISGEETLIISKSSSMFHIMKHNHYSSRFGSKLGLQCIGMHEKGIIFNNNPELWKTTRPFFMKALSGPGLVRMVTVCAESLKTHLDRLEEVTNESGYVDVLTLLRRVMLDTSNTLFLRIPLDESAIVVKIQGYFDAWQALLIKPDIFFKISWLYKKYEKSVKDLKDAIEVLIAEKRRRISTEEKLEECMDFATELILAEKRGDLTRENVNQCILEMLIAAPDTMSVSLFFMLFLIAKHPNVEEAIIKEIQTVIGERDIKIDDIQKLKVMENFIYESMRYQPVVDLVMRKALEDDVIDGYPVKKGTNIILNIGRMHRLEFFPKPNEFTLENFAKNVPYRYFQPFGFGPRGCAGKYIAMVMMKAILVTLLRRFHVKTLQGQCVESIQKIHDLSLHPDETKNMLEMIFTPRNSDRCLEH

[30] = qHTS assay to identify aromatase inhibitors - cell viability counter screen (AID 743084);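 note: cells stimulated with testosterone during compound exposure; nearly all actives have a fitted effect of over 55% in size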
[31] = biological target: Aryl hydrocarbon receptor (Homo sapiens) (UniProt P35869); experiment: qHTS assay to identify small molecule that activate the aryl hydrocarbon receptor (AhR) signaling pathway (AID 743085);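 note: HG2L7.5c1 human HepG2 liver cells with stably integrated DRE-driven firefly reporter; series mostly up to about 70 µM; nearly all actives have a fitted effect of over 15% in size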
Chain of Aryl hydrocarbon receptor (Homo sapiens) (P35869 whole entry, looked up): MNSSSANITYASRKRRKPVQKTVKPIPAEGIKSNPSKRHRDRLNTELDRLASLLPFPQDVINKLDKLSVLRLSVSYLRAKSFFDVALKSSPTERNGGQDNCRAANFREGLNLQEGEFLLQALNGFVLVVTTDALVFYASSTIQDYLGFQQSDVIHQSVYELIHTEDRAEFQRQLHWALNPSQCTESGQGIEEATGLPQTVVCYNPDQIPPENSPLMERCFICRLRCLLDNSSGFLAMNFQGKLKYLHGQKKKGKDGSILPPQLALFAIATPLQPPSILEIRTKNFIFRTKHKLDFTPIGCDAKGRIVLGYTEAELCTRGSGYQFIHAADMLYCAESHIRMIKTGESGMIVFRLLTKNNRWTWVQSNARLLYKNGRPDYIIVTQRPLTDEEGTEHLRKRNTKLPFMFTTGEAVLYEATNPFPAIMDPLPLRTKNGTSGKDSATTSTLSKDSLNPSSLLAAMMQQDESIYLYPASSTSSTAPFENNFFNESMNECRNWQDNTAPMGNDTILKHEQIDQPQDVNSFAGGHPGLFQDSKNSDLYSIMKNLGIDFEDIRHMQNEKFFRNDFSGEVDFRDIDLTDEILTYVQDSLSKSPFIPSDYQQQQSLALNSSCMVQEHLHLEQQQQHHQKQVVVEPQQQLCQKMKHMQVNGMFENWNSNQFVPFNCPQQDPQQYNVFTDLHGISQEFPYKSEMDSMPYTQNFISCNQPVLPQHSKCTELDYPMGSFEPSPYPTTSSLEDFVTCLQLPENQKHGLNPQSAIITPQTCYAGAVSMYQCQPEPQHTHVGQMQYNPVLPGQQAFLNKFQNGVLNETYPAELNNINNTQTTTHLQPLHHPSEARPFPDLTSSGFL
Procedure, shortened: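 Stably transfected human liver carcinoma cells (HG2L7.5c1; 20 DRE-firefly luciferase) were incubated 5 h, dosed, and kept 24 h at 37C. Agonism was scored from increased luciferase luminescence.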

[32] = qHTS assay to identify small molecule that activate the aryl hydrocarbon receptor (AhR) signaling pathway - cell viability counter screen (AID 743086);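 note: HepG2 liver cells carrying the AhR DRE luciferase reporter; series mostly up to about 70 µM; nearly all actives have a fitted effect of over 45% in size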
Procedure, shortened: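 HepG2-AhR-luc (HG2L7.5c1) cells, 4000/well, were preincubated 5 h at 37C, exposed to compound in qHTS format for 24 hr at 37C, then given CellTiter-Fluor for 30 min; viability was read as fluorescence in the reporter wells.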

[33] = biological target: Peroxisome proliferator-activated receptor gamma (Homo sapiens) (UniProt P37231); experiment: qHTS assay to identify small molecule agonists of the peroxisome proliferator-activated receptor gamma (PPARg) signaling pathway (AID 743094; active = well fitted activation curve with a large enough effect in the signal ratio in the repeat runs, not every such curve was filed as active; the % refers to the signal ratio)
Chain of Peroxisome proliferator-activated receptor gamma (Homo sapiens) (P37231 whole entry, looked up): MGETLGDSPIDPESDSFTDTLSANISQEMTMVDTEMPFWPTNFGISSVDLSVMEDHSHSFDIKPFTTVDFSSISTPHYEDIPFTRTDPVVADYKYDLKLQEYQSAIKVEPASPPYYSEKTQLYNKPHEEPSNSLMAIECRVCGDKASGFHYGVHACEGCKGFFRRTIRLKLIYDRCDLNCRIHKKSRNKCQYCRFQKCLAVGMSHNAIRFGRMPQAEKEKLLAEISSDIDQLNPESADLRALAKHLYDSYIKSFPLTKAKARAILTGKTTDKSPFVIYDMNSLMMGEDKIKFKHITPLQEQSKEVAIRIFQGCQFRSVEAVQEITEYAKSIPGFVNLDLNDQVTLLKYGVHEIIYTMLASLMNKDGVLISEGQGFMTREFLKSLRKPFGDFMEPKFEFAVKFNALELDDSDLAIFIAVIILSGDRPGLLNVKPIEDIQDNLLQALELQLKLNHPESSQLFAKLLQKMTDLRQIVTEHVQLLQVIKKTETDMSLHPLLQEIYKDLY
Procedure, shortened: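 GeneBLAzer PPARg UAS-bla HEK293H cells were plated, rested 5 h, then exposed to compounds for 17 h at 37C. Beta-lactamase activity was read by LiveBLAzer B/G FRET substrate fluorescence after 1 h at room temperature.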

[34] = qHTS assay to identify small molecule antagonists of the estrogen related receptor (ERR) signaling pathway - cell viability counter screen (AID 1224818); note: series mostly up to about 46 µM
Procedure, shortened: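 ERR cells, 2,000 per well, compound added after 6 h and incubated 17.5 h at 37 C. Viability read by CellTiter-Fluor fluorescence after a further 30 min at 37 C.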

[35] = qHTS assay to identify small molecule antagonists of the estrogen related receptor (ERR) signaling pathway (AID 1224819;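 note: luminescence from an ERR-driven luciferase reporter measured with One-Glo reagent; series mostly up to about 46 µM; nearly all actives have a fitted effect of over 50% in size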)
Procedure, shortened: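 ERR reporter cell line (NTP) plated at 2,000 cells/well, settled 6 h at 37C/5% CO2, then exposed to LOPAC compounds for 18 h at 37C. One-Glo luciferase luminescence read after 30 min at room temperature.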

[36] = qHTS assay to identify small molecule agonists of the estrogen related receptor (ERR) signaling pathway (AID 1224820)
Procedure, shortened: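 Quantitative HTS of the LOPAC library used NTP ERR reporter cells treated 18 h at 37 C. Signal is luminescence after One-Glo addition and a 30 min room-temperature incubation.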

[37] = system: estrogen-related receptor alpha (ERRalpha) with PGC-1alpha coactivator, human; experiment: qHTS assay to identify small molecule antagonists of the estrogen related receptor signaling pathway with the pleiotropic PPARgamma coactivator (PGC) (AID 1224821; calls by dose curve;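 note: series mostly up to about 46 µM; lower luminescence signal means antagonism of PGC/ERR signalling; nearly all actives have a fitted effect of over 50% in size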)
Procedure, shortened: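 Quantitative HTS for antagonism: PGC/ERR cells received compounds after 6 h attachment and were incubated 18 h at 37 C, with luminescence (One-Glo) as the endpoint.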

[38] = qHTS assay to identify small molecule antagonists of the estrogen related receptor signaling pathway with the pleiotropic PPARgamma coactivator (PGC) cell viability counter screen (AID 1224822; note: series mostly up to about 46 µM)
Procedure, shortened: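 PGC/ERR cells rested 6 h, then compound-treated 17.5 h at 37 C. CellTiter-Fluor added for 30 min at 37 C, viability measured by fluorescence intensity.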

[39] = qHTS assay to identify small molecule agonists of the estrogen related receptor signaling pathway with the pleiotropic PPARgamma coactivator (PGC) (AID 1224823)
Procedure, shortened: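 Cell-based luciferase assay in the NTP-supplied PGC/ERR line, 2,000 cells/well; 18 h compound exposure at 37 C, luminescence after One-Glo.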

[40] = qHTS assay to identify small molecule phospholipidosis (PLD) inducers (AID 1259344; active = well fitted curve in the direction sought with a large enough effect; an effect the other way counts as inactive or inconclusive)
Procedure, shortened: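 HepG2 cells on collagen I, attached 4 h at 37 C, were co-treated with compound and LipidTOX Red dye for 24 h at 37 C, then fixed with paraformaldehyde plus Hoechst 33342 and imaged by high-content microscopy for phospholipid accumulation.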

Measured: Potency

CCCCc1ccc(C(=O)O)nc1
inactive: all assays above

CC(C)NP(=O)(NC(C)C)OP(=O)(NC(C)C)NC(C)C
inactive: [34] | [35] | [36] | [37] | [38] | [39]

S=C(NC1CCCCC1)N1CCC(c2cnc[nH]2)CC1
inactive: [34] | [35] | [36] | [37] | [38] | [39]
